Data taken from PubChem BioAssay (NCATS).
Results filed as inconclusive are left out. Where a call stands in place of a potency, no number is given. Calls of active or inactive are those of the source. Calls follow the shape of the dose curve; as a rule, active = well fitted curve in the direction sought with a large enough effect; inconclusive = small, poorly fitted or top-dose-only effect, or another doubt; inactive = no such curve, though single readings can be large; an effect the other way counts as inactive or inconclusive.

How the values were obtained:
[1] = target: Glutathione peroxidase 1 (Homo sapiens) (UniProt P07203); assay: Primary qHTS Assay for Inhibitors of Recombinant Selenoprotein Glutathione Peroxidase 1 (GPX1) (AID 1845191); also: nearly all actives have a fitted effect of over 65% in size
Chain of Glutathione peroxidase 1 (Homo sapiens) (P07203 whole entry, looked up): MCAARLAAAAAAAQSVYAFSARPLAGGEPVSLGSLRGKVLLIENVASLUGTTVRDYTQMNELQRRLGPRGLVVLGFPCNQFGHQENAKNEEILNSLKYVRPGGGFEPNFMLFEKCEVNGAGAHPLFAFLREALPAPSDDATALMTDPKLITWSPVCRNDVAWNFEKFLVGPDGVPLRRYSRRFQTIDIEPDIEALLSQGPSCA
Outline: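 Recombinant GPX1 (10 nM final) was preincubated with compound for 30 min at room temperature, then reacted with 1 mM GSH, 0.5 mM CHP, 0.5 mM NADPH and 100 nM glutathione reductase; NADPH fluorescence (340/450 nm) was read at 0 and 15 min.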

[2] = target: Phospholipid hydroperoxide glutathione peroxidase GPX4 (Homo sapiens) (UniProt P36969); assay: Primary qHTS Assay for Inhibitors of Recombinant Selenoprotein Glutathione Peroxidase 4 (GPX4) (AID 1845192); also: nearly all actives have a fitted effect of over 65% in size
Chain of Phospholipid hydroperoxide glutathione peroxidase GPX4 (Homo sapiens) (P36969 whole entry, looked up): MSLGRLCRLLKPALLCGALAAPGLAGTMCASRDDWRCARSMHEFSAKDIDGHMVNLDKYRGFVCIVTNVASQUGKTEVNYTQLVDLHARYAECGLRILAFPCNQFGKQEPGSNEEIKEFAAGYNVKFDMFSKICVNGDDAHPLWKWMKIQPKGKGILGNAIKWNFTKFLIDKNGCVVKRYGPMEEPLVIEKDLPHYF
Outline: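 GR-coupled readout: 100 nM GR, 1 mM GSH, 0.5 mM NADPH; NADPH fluorescence (ex 340/em 450 nm) read at t=0 and after 15 min RT. GPX4 200 nM, preincubated 30 min with compound; substrate 0.5 mM CHP.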

[3] = target: Metallo-beta-lactamase type 2 (Klebsiella pneumoniae) (UniProt C7C422); assay: qHTS to identify inhibitors of the New Delhi Metallo-beta-lactamase (NDM): assay validation screen against the NCATS LOPAC Collection (AID 1794843); also: series mostly up to about 38 µM
Chain of Metallo-beta-lactamase type 2 (Klebsiella pneumoniae) (C7C422 whole entry, looked up): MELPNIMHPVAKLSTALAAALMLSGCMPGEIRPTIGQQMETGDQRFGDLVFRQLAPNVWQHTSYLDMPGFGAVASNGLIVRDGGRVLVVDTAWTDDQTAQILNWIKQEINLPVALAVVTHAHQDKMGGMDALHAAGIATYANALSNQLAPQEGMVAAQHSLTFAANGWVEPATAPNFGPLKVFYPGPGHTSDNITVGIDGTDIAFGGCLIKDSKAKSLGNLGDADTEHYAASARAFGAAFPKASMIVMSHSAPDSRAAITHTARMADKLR
Outline: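 Absorbance at 485 nm from nitrocefin turnover (50 uM solution added), read at plateau, gives the read-out. Compounds in DMSO were incubated first with 2 nM final NDM-1 in pH 7.0 HEPES buffer containing 1 uM ZnSO4 and 0.01% Tween20.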

Compound | Potency [1] | Potency [2] | Potency [3]
O=C1OC(=O)C2C3CCC(O3)C12 (stereo not drawn) | inactive | inactive | 
COc1cc([C@@H]2c3cc4c(cc3[C@H](O)C3COC(=O)[C@@H]32)OCO4)cc(OC)c1OC (stereo partly drawn) | inactive | inactive | inactive
NC(C(=O)N[C@@H]1C(=O)N2C(C(=O)O)=C(Cl)CS[C@H]12)c1ccccc1 (stereo partly drawn) |  | inactive | inactive
Cc1ccccc1/C=C/C1=NCCN1 | inactive | inactive | 
CN1CCN(c2nc3cc(C(F)(F)F)ccc3n3cccc23)CC1 | inactive | inactive | 
O=c1oc(Cl)c(Cl)c2ccccc12 | inactive | inactive | inactive
CCSC(=N)N | inactive | inactive | inactive
CCC1(O)CC2CN(CCc3c([nH]c4ccccc34)[C@@](C(=O)OC)(c3cc4c(cc3OC)N(C=O)C3[C@]45CCN4CC=C[C@@](CC)([C@@H](OC(C)=O)[C@]3(O)C(=O)OC)[C@H]45)C2)C1 (stereo partly drawn) | inactive | inactive | inactive
CC(N)(Cc1ccc(O)c(O)c1)C(=O)O (stereo not drawn) | inactive | inactive | 
O=C1Nc2ccc(I)cc2/C1=C/c1cc(Br)c(O)c(Br)c1 | inactive | inactive | inactive
NC1(C(=O)O)CCc2cc(C(=O)O)ccc21 (stereo not drawn) | inactive | inactive | inactive
CN[C@H](CC(=O)O)C(=O)O | inactive | inactive | 
CCCCCCC(=O)OC1CC(C)(C)NC(C)(C)C1 |  | inactive | inactive
NCCC1CCCC(CCN)N1 (stereo not drawn) | inactive | inactive | inactive
COc1ccccc1N1CCN(CCN(C(=O)c2ccc(F)cc2)c2ccccn2)CC1 | inactive | inactive | 
CN(C)CCC(c1ccc(Br)cc1)c1ccccn1 (stereo not drawn) | inactive | inactive | inactive
CC1CCN(CC[C@H]2CCCN2S(=O)(=O)c2cccc(O)c2)CC1 | inactive | inactive | inactive
